# The campaign covered roughly 2,700 compounds. About 160 (5.9%) showed an effect of 50% or more. Shown is part of a subset that was picked to be rich in strong results.
# Target: Nonstructural protein 3 (Zika virus) (UniProt A0A024AXB9)
# [1] = PRVABC59, Concentration 15.0 uM, Number of replicates 1.0
# Chain of Nonstructural protein 3 (Zika virus) (A0A024AXB9 as listed by the source): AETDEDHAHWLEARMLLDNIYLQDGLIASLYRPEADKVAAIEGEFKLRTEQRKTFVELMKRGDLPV
smiles,measurement,setting,value
O=C(NC1CCN(Cc2ccccc2)CC1)c1cc(Cl)ccc1NS(=O)(=O)c1ccc(Oc2ccccc2Cl)cc1,inhibition,[1],8.32%
O=Cc1ccc(N2CCC(C(=O)NCc3cc(F)ccc3Br)CC2)cc1,inhibition,"PRVABC59, Concentration 10.0 uM, Number of replicates 1.0",4.33%
N=C(N)NCCC[C@H](NC(=O)c1nccs1)C(=O)N[C@@H](CCCCN)C(=O)N[C@@H](C(N)=O)c1ccc(OCc2ccc(C(F)(F)F)cc2)cc1,inhibition,[1],91.8%
same,inhibition,"PRVABC59, Concentration 49.5 uM, Number of replicates 2.0, Standard deviation 0.021859715861266255 %",94.6%
same,inhibition,"PRVABC59, Concentration 49.5 uM, Number of replicates 2.0, Standard deviation 0.024233426369399808 %",96.9%
same,inhibition,"PRVABC59, Concentration 49.5 uM, Number of replicates 2.0, Standard deviation 0.10948739718766008 %",93.8%
same,inhibition,"PRVABC59, Concentration 49.5 uM, Number of replicates 2.0, Standard deviation 0.1218738502028297 %",97.5%
same,inhibition,"PRVABC59, Concentration 49.5 uM, Number of replicates 2.0, Standard deviation 0.12395624169405596 %",92.6%
same,inhibition,"PRVABC59, Concentration 49.5 uM, Number of replicates 2.0, Standard deviation 0.12648640130386196 %",91.3%
same,inhibition,"PRVABC59, Concentration 49.5 uM, Number of replicates 2.0, Standard deviation 0.127991549557883 %",97.2%
same,inhibition,"PRVABC59, Concentration 49.5 uM, Number of replicates 2.0, Standard deviation 0.13878114277667186 %",95.3%
same,inhibition,"PRVABC59, Concentration 49.5 uM, Number of replicates 2.0, Standard deviation 0.18792773988825517 %",89.4%
same,inhibition,"PRVABC59, Concentration 49.5 uM, Number of replicates 2.0, Standard deviation 0.2282484497468692 %",91.2%
same,inhibition,"PRVABC59, Concentration 49.5 uM, Number of replicates 2.0, Standard deviation 0.23805618998274827 %",97%
same,inhibition,"PRVABC59, Concentration 49.5 uM, Number of replicates 2.0, Standard deviation 0.25515230043791925 %",95.5%
same,inhibition,"PRVABC59, Concentration 49.5 uM, Number of replicates 2.0, Standard deviation 0.3144519047683829 %",85.9%
same,inhibition,"PRVABC59, Concentration 49.5 uM, Number of replicates 2.0, Standard deviation 0.8044343068166325 %",87.1%
same,inhibition,"PRVABC59, Concentration 49.5 uM, Number of replicates 2.0, Standard deviation 1.112040214687694 %",90.3%
same,inhibition,"PRVABC59, Concentration 49.5 uM, Number of replicates 2.0, Standard deviation 1.1256998397026805 %",90.4%
same,inhibition,"PRVABC59, Concentration 49.5 uM, Number of replicates 2.0, Standard deviation 1.7230548786677078 %",84.5%
same,inhibition,"PRVABC59, Concentration 49.5 uM, Number of replicates 2.0, Standard deviation 1.876040520916915 %",90.3%
same,inhibition,"PRVABC59, Concentration 49.8 uM, Number of replicates 2.0, Standard deviation 1.8581405857669444 %",97.9%
same,inhibition,"PRVABC59, Concentration 49.95 uM, Number of replicates 2.0, Standard deviation 2.309253478244507 %",87.4%
same,inhibition,"PRVABC59, Concentration 50.0 uM, Number of replicates 2.0, Standard deviation 0.36743959706585505 %",88.7%
same,inhibition,"PRVABC59, Concentration 99.01 uM, Number of replicates 2.0, Standard deviation 0.0 %",93.4%
same,inhibition,"PRVABC59, Concentration 99.01 uM, Number of replicates 2.0, Standard deviation 0.012046580828777775 %",94.9%
same,inhibition,"PRVABC59, Concentration 99.01 uM, Number of replicates 2.0, Standard deviation 0.02911571730090177 %",93.7%
same,inhibition,"PRVABC59, Concentration 99.01 uM, Number of replicates 2.0, Standard deviation 0.06378807510947981 %",97.6%
same,inhibition,"PRVABC59, Concentration 99.01 uM, Number of replicates 2.0, Standard deviation 0.067278508515758 %",98.8%
same,inhibition,"PRVABC59, Concentration 99.01 uM, Number of replicates 2.0, Standard deviation 0.0706826251762859 %",98.7%
same,inhibition,"PRVABC59, Concentration 99.01 uM, Number of replicates 2.0, Standard deviation 0.071545792633789 %",97.3%
same,inhibition,"PRVABC59, Concentration 99.01 uM, Number of replicates 2.0, Standard deviation 0.07721572387026257 %",95.8%
same,inhibition,"PRVABC59, Concentration 99.01 uM, Number of replicates 2.0, Standard deviation 0.10372575440882682 %",99%
same,inhibition,"PRVABC59, Concentration 99.01 uM, Number of replicates 2.0, Standard deviation 0.10948739718766008 %",97%
same,inhibition,"PRVABC59, Concentration 99.01 uM, Number of replicates 2.0, Standard deviation 0.11599352189858977 %",97.7%
same,inhibition,"PRVABC59, Concentration 99.01 uM, Number of replicates 2.0, Standard deviation 0.1471970254873272 %",98.8%
same,inhibition,"PRVABC59, Concentration 99.01 uM, Number of replicates 2.0, Standard deviation 0.27009049224933246 %",94.8%
same,inhibition,"PRVABC59, Concentration 99.01 uM, Number of replicates 2.0, Standard deviation 0.8601032130289737 %",94.3%
same,inhibition,"PRVABC59, Concentration 99.01 uM, Number of replicates 2.0, Standard deviation 0.9406367368140138 %",94.2%
same,inhibition,"PRVABC59, Concentration 99.01 uM, Number of replicates 2.0, Standard deviation 1.3348561042489029 %",88.7%
same,inhibition,"PRVABC59, Concentration 99.01 uM, Number of replicates 2.0, Standard deviation 1.4059433391708933 %",94.2%
same,inhibition,"PRVABC59, Concentration 99.01 uM, Number of replicates 2.0, Standard deviation 1.7588979073405244 %",89.5%
same,inhibition,"PRVABC59, Concentration 99.5 uM, Number of replicates 2.0, Standard deviation 0.12741970111728718 %",93.3%
same,inhibition,"PRVABC59, Concentration 99.5 uM, Number of replicates 2.0, Standard deviation 0.16892187143335857 %",101%
same,inhibition,"PRVABC59, Concentration 99.9 uM, Number of replicates 2.0, Standard deviation 1.5690280406728871 %",94.6%
same,inhibition,"PRVABC59, Concentration 100.0 uM, Number of replicates 2.0, Standard deviation 4.458993610342439 %",98%
same,inhibition,"PRVABC59, Concentration 198.0 uM, Number of replicates 2.0, Standard deviation 0.0026488451352126683 %",96.7%
same,inhibition,"PRVABC59, Concentration 198.0 uM, Number of replicates 2.0, Standard deviation 0.013907785659018856 %",98.8%
same,inhibition,"PRVABC59, Concentration 198.0 uM, Number of replicates 2.0, Standard deviation 0.021082865149513456 %",97.6%
same,inhibition,"PRVABC59, Concentration 198.0 uM, Number of replicates 2.0, Standard deviation 0.03251443916482027 %",97.8%
same,inhibition,"PRVABC59, Concentration 198.0 uM, Number of replicates 2.0, Standard deviation 0.03514709991020475 %",97.2%
same,inhibition,"PRVABC59, Concentration 198.0 uM, Number of replicates 2.0, Standard deviation 0.0599254007371534 %",99.1%
same,inhibition,"PRVABC59, Concentration 198.0 uM, Number of replicates 2.0, Standard deviation 0.06866497124437239 %",99.6%
same,inhibition,"PRVABC59, Concentration 198.0 uM, Number of replicates 2.0, Standard deviation 0.07418384817578288 %",97.3%
same,inhibition,"PRVABC59, Concentration 198.0 uM, Number of replicates 2.0, Standard deviation 0.0745722735316593 %",98.9%
same,inhibition,"PRVABC59, Concentration 198.0 uM, Number of replicates 2.0, Standard deviation 0.07483122376891023 %",96.4%
same,inhibition,"PRVABC59, Concentration 198.0 uM, Number of replicates 2.0, Standard deviation 0.07712401232790286 %",99.5%
same,inhibition,"PRVABC59, Concentration 198.0 uM, Number of replicates 2.0, Standard deviation 0.08816716098733327 %",99.7%
same,inhibition,"PRVABC59, Concentration 198.0 uM, Number of replicates 2.0, Standard deviation 0.09263944737652126 %",98.7%
same,inhibition,"PRVABC59, Concentration 198.0 uM, Number of replicates 2.0, Standard deviation 0.09449525741015294 %",99.7%
same,inhibition,"PRVABC59, Concentration 198.0 uM, Number of replicates 2.0, Standard deviation 0.3759148225392137 %",97%
same,inhibition,"PRVABC59, Concentration 198.0 uM, Number of replicates 2.0, Standard deviation 0.4983928899622956 %",97.6%
same,inhibition,"PRVABC59, Concentration 198.0 uM, Number of replicates 2.0, Standard deviation 0.5225777631622108 %",97.2%
same,inhibition,"PRVABC59, Concentration 198.0 uM, Number of replicates 2.0, Standard deviation 0.6944775623239552 %",94.7%
same,inhibition,"PRVABC59, Concentration 198.0 uM, Number of replicates 2.0, Standard deviation 1.5146538856468006 %",93.1%
same,inhibition,"PRVABC59, Concentration 200.0 uM, Number of replicates 1.0",97.4%
NC(=O)c1cccc(NC(=O)[C@@H](NC(=O)c2ccc(Oc3ccc(C(F)(F)F)cc3)cc2)c2ccc(OCc3ccccc3)cc2)c1,inhibition,"PRVABC59, Concentration 49.5 uM, Number of replicates 2.0, Standard deviation 0.46044521626223894 %",6.3%
same,inhibition,"PRVABC59, Concentration 99.01 uM, Number of replicates 2.0, Standard deviation 0.010097036204057861 %",14.7%
same,inhibition,"PRVABC59, Concentration 198.0 uM, Number of replicates 2.0, Standard deviation 0.34129506399757725 %",30.3%
CCCC[C@H](NC(C)=O)C(=O)N[C@H](C(=O)Nc1cccc(C(N)=O)c1)c1ccc(OCc2ccccc2)cc1,inhibition,"PRVABC59, Concentration 49.5 uM, Number of replicates 2.0, Standard deviation 1.5133642763760644 %",0.392%
same,inhibition,"PRVABC59, Concentration 99.01 uM, Number of replicates 2.0, Standard deviation 2.3397962878359877 %",3.8%
same,inhibition,"PRVABC59, Concentration 198.0 uM, Number of replicates 2.0, Standard deviation 2.8724328178638086 %",7.97%

# Source: ChEMBL document CHEMBL5606458, “ASAP - ZIKV NS2B-NS3 protease fluorescence single point” (2024)
